Laboratory results as given in PubChem BioAssay AID1778 (Sanford-Burnham Center for Chemical Genomics, 2009).
Screen size: about 290,000 compounds; about 260 (0.09%) were called active. The full list was thinned out, with actives kept by preference. Entries with a potency or affinity are not part of this list. A number with no mark means an inactive call. Rule as the data show it: active = inhibition above about 50%; inactive = the rest.

Molecular target: Kappa-type opioid receptor (Homo sapiens) (UniProt P41145)
Assay: KOR antagonists, beta-arrestin recruitment, cell-based, luminescence, uHTS (AID 1778)
Details: antagonist mode, hits give high values; at 10 µM unless noted

Sequence of Kappa-type opioid receptor (Homo sapiens) (P41145 whole entry, looked up): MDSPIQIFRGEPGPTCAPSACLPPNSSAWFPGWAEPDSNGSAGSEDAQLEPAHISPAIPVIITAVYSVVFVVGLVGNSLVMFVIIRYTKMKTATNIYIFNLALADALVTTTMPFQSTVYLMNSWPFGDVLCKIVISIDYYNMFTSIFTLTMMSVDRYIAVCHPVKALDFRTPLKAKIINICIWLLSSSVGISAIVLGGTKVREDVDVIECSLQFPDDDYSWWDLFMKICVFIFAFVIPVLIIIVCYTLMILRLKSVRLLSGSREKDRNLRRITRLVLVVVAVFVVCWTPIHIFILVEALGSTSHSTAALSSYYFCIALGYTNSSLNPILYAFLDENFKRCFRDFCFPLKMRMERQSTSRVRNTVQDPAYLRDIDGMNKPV

Going from `O=C(CCN1C(=O)S/C(=C/c2ccc(Cl)cc2)C1=O)N1CCOCC1` to `Cc1ccccc1-c1nc(CS(=O)(=O)CC(=O)N2CCOCC2)c(C)o1`, the inhibition falls from 36.7% to -6%.

First: Cn1c(C(=O)NCc2cccnc2)cc2sccc21
Second: C/C(=N\NC(=O)c1ccc2c(c1)OCO2)c1cccnc1
The inhibition of the first is higher: 26.2% for the first, 14.6% for the second.

Compared with `Cc1nc(Cl)c(C(=O)NCc2ccccc2)c(C)c1[N+](=O)[O-]`, `Cc1nc(Cl)c(C(=O)NCc2ccccc2)c(C)c1Cl` is lower in inhibition: 13.7% for the first, 7.6% for the second.

First: O=C(NCc1ccccc1Cl)c1cc(=O)[nH]c2ccccc12
Second: O=C(NCc1ccc(Cl)cc1)c1cc(=O)[nH]c2ccccc12
The inhibition of the first is higher: 4.5% for the first, -54.2% for the second.

First: CCOC(=O)c1cc(-c2ccc(N3CCOCC3)cc2)nn1-c1ccc(F)cc1F
Second: N#CC1=C(N)Oc2n[nH]c(-c3ccccc3)c2C1c1cccc(OC(=O)N2CCOCC2)c1 (stereo not given)
The inhibition of the first is higher: 21.8% for the first, 15.5% for the second.

Compared with `COc1ccc(NC(=O)CSc2nnnn2-c2ccc(OC)cc2)cc1`, `Cn1cnnc1SCC(=O)Nc1ccc(OC(F)F)cc1` is lower in inhibition: -1.3% for the first, -3.3% for the second.

First: CC(CCc1ccccc1)NC(=O)COC(=O)c1ccc(S(C)(=O)=O)c([N+](=O)[O-])c1 (stereo not given)
Second: CC(=O)c1cccc(NC(=O)COC(=O)c2ccc(S(C)(=O)=O)c([N+](=O)[O-])c2)c1
The inhibition of the first is higher: 18.3% for the first, 18.1% for the second.

Going from `O=C(Cc1cccs1)Nc1ccccc1C(=O)O` to `CNc1ccc(OC(F)F)cc1C(=O)c1ccccc1`, the inhibition falls from 27.3% to 17.2%.

Compared with `O=c1cc(-c2ccccc2)[nH]n1-c1nc2ccccc2[nH]1`, `COC(=O)Cc1cc(=O)n(-c2nc3ccccc3[nH]2)[nH]1` is higher in inhibition: 11.5% for the first, 21.2% for the second.

First: COc1ccc(NC(=O)CSc2nc3sc(C)cc3c(=O)n2C)c(OC)c1
Second: CNC(=O)CSc1nc2ccccc2c(=O)n1-c1cc(OC)ccc1OC
The inhibition of the first is lower: -25.7% for the first, 0.7% for the second.

Going from `COc1cc(/C=C2\SC(=S)N(NC(=O)c3ccc(O)cc3)C2=O)ccc1O` to `COc1cc(/C=C2\SC(=S)N(NC(=O)c3ccncc3)C2=O)ccc1O`, the inhibition rises from 47.2% to 49.4%.

Compared with `O=C1/C(=C/c2ccc(O)c(O)c2)SC(=S)N1Nc1ccccc1`, `CCOc1cc(/C=C2\SC(=S)N(Nc3ccccc3)C2=O)ccc1O` is lower in inhibition: 35.5% for the first, 9% for the second.

Compared with `Cc1c(N2C(=O)/C(=C/c3ccccc3)SC2=S)c(=O)n(-c2ccccc2)n1C`, `Cc1ccc(/C=C2\SC(=S)N(c3c(C)n(C)n(-c4ccccc4)c3=O)C2=O)cc1` is higher in inhibition: -9.4% for the first, -2.4% for the second.

Compared with `CCOc1ccc(/C=C2\SC(=S)N(C(C(=O)O)c3ccccc3)C2=O)cc1OC` (stereo not given), `CCOc1ccc(/C=C2/SC(=S)N(C(C(=O)O)c3ccccc3)C2=O)cc1OCC` (stereo not given) is lower in inhibition: 9.7% for the first, -34.9% for the second.

First: COc1ccc(NC(=O)CCCN2C(=O)C(c3ccccc3)Oc3cccnc32)cc1OC (stereo not given)
Second: COc1ccc(CNC(=O)Nc2cccc3ccccc23)cc1
The inhibition of the first is lower: 7% for the first, 7.6% for the second.

First: CN1CCN(C2CC(=O)N(CCc3ccccc3)C2=O)CC1 (stereo not given)
Second: CCc1cc2c(=O)[nH]c(Cc3ccccc3)nc2s1
The inhibition of the first is higher: 10.4% for the first, -15.3% for the second.

First: Cc1cc(C(c2ccc(C)o2)c2ccc(C)o2)c(O)c([N+](=O)[O-])c1
Second: Cc1cc(C(=O)Nc2nc(-c3ccccn3)cs2)ccc1[N+](=O)[O-]
The inhibition of the first is lower: -22.8% for the first, 22.6% for the second.

Compared with `COc1ccc([N+](=O)[O-])cc1NC(=O)Cc1c(Cl)cccc1Cl`, `O=C(/C=C/c1cccc([N+](=O)[O-])c1)c1cccs1` is lower in inhibition: 15.2% for the first, 14.1% for the second.

Going from `CC(C)Cc1nc2oc3c(Cl)ncnc3c2c2c1CCC2` to `CCCc1nc2oc3c(N4CCNCC4)ncnc3c2c2c1CCCC2`, the inhibition falls from 32.2% to 14.5%.

Going from `CCCc1nc2sc3c(=O)[nH]cnc3c2c2c1CCCC2` to `CCCc1nc2sc3c(=O)n(N)cnc3c2c2c1CCCC2`, the inhibition rises from -21.3% to -14.5%.

Compared with `Cn1ccnc1Sc1ccccc1[N+](=O)[O-]`, `O=C(Nc1nccs1)c1cc(Cl)ccc1[N+](=O)[O-]` is higher in inhibition: 6.9% for the first, 8.6% for the second.

Going from `O=c1[nH]c(-c2ccccn2)nc2ccccc12` to `Cc1sc2nc(-c3ccccn3)[nH]c(=O)c2c1-c1ccccc1`, the inhibition rises from 13.8% to 49.2%.

Going from `CCc1cc2c(=O)[nH]c(-c3ccncc3)nc2s1` to `O=C1CSC(c2ccccc2Br)N1c1ccc(Cl)cn1` (stereo not given), the inhibition rises from -17.3% to 2.8%.

Going from `CCOc1ccc(C(=O)/C=C/Nc2ccc(S(=O)(=O)Nc3onc(C)c3C)cc2)cc1` to `CCOC(=O)c1nn(-c2ccccc2C)c2nc(CC(C)C)c(C#N)c(=O)n12`, the inhibition falls from -11% to -35.8%.

Compared with `C[C@H](NC(=O)c1ccccc1)C(=O)Nc1nc(-c2ccccn2)cs1`, `CC(=O)/C(=N\Nc1ccccc1Cl)Sc1cccc2cccnc12` is higher in inhibition: -31% for the first, -17.2% for the second.

First: Cc1ccc(SCC(=O)N2CCc3ccccc32)cc1
Second: Fc1ccc2[nH]c3c(c2c1)CN(C(=S)NCc1ccccc1)CC3
The inhibition of the first is higher: -4.7% for the first, -9.6% for the second.

Compound `CC(=O)/C(=N\Nc1cccc(Cl)c1)Sc1cccc2cccnc12` has an inhibition of 9.1%.

`O=C(NCc1ccccc1)c1c(Cl)nc(Cl)c(Cl)c1Cl` was tested, and the inhibition was 58.5% (active).
`Cc1ccccc1NC(=O)COC(=O)c1ccc(S(C)(=O)=O)c([N+](=O)[O-])c1` was tested, and the inhibition was 53.9% [at 20 µM] (active).
`CCc1cc2c(=O)[nH]c(-c3ccccn3)nc2s1` was tested, and the inhibition was 104% (active).
With `O=C(Nc1nc(-c2ccccn2)cs1)c1cc(Cl)ccc1[N+](=O)[O-]` the inhibition was 86.8% (active).

Compared with `O=C(NCC1CCCO1)C(c1ccc(F)cc1)N(Cc1ccc2c(c1)OCO2)C(=O)c1ccc(CN2CCOCC2)o1` (stereo not given), `O=C(NCCN1CCOCC1)C(=O)NCc1ccc2c(c1)OCO2` is lower in inhibition: -17.9% [at 20 µM] for the first, -60.9% [at 20 µM] for the second.

With `CC(Oc1ccc(Br)cc1)C(=O)NCc1ccccn1` (stereo not given) the inhibition was -23.9% [at 20 µM].
